# Test results reported in PubChem BioAssay (NCATS).
# Records with an inconclusive call do not appear. Entries that show only a call come without a potency. Active and inactive are the calls of the source. Calls come from the whole dose curve; as a rule, active = well fitted cell-killing curve with a large enough effect; inconclusive = small, poorly fitted or top-dose-only effect; inactive = flat fitted curve, though single readings scatter.
# Assay: Cell Viability - N2a (AID 540);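 note: cells exposed to compound for 40 h at 37 °C; nearly all actives have a fitted effect of over 45% in size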
# Conditions: N2a mouse neuroblastoma cell viability; activity change, negative = cytotoxicity: at 92.2 µM (top of the series)
# Text: NIH Chemical Genomics Center [NCGC]
# NIH Molecular Libraries Screening Centers Network [MLSCN]
# National Institutes of Environmental Health Sciences [NIEHS]
# National Toxicology Program [NTP]
# We have developed a 1536-well cell-based assay for quantitative high throughput screening (qHTS) against a number of cell lines to determine in vitro cytotoxicity of small molecules. This particular assay uses the N2a cell line which is derived from mouse neuroblastoma.
# NCGC Assay Protocol Summary:
# The CellTiter-Glo luminescent cell viability assay (Promega) is a homogeneous method to measure the number of viable cells in culture. The end point readout of this assay is based on quantitation of intracellular ATP, an indicator of metabolic activity, using the luciferase reaction. Luciferase catalyzes the oxidation of beetle Luciferin to oxyluciferin and light in the presence of ATP. The luminescent signal is proportional to amount of ATP present.
# Using the CellTiter-Glo luminescent cell viability assay, the amount of cellular ATP was measured in the N2a cell line with complete culture medium following compound treatment for 40 hours. The assay was performed in opaque white Kalypsys 1536-well plates. In the screen, tamoxifen and doxorubicin were used as positive controls. Library compounds were measured for their ability to cause acute toxicity in the cell line, as reflected by a decrease in intracellular ATP levels, in a concentration-dependent manner. […] AC50 values were determined from concentration-response data modeled with the standard Hill equation.
# qHTS protocol for CellTiter Glo N2a cellular assay
# [Step] [Parameter] [Value] [Description]
# 1. Reagent; 5 uL; 1500 N2a cells/well
# 2. Time; 5 hr; 37 °C incubation
# 4. Controls; 23 nL; Tamoxifen 0.34 uM to 100 uM & Doxorubicin 0.02 nM to 100 uM
# 5. Time; 40 hr; 37 °C incubation
# 6. Reagent; 5 uL; CellTiter Glo reagent
# 7. Time; 20 min; Room Temperature
# 8. Detection; Luminescence; Viewlux plate reader
# Keywords: cell viability, cytotoxicity, N2a cell line, luminescence, NTPHTS, NTPHTS_NCGC, NIEHS, EPA, DSSTox, MLSMR, MLSCN, NIH Roadmap, qHTS, NCGC
SMILES,Potency,"activity change, negative = cytotoxicity"
Cc1cc(-c2ccc(N)c(C)c2)ccc1N,inactive,–
CN(C)N=O,inactive,–
ClC(Cl)(Cl)C(Cl)(Cl)Cl,inactive,–
N#CCCCCC#N,inactive,–
ClP(Cl)(Cl)(Cl)Cl,inactive,–
C=C(C)CCl,inactive,–
c1ccc2c(c1)CCNC2,inactive,–
Cc1cnc[nH]1,inactive,–
C=C(Cl)CSC(=S)N(CC)CC,inactive,–
CCN(CC)N=O,inactive,–
O=NN1CCCCC1,inactive,–
O=C(Cc1ccccc1)OCc1ccccc1,inactive,–
O=[N+]([O-])c1ccccc1O,inactive,–
CCN(N=O)C(N)=O,inactive,–
CC(C)CC(C)N (stereo not given),inactive,–
CC(Cl)CCl (stereo not given),inactive,–
OCCOCCO,inactive,–
CC(=O)NNc1ccccc1,inactive,–
CC[N+](=O)[O-],inactive,–
CCCCCOC(=O)c1ccccc1C(=O)OCCCCC,inactive,–

SMILES,Potency,"activity change, negative = cytotoxicity"
CN(C)C(=O)Nc1cccc(C(F)(F)F)c1,inactive,–
S=c1[nH]c2ccccc2[nH]1,inactive,–
O=C(O)C(Cl)Br (stereo not given),inactive,–
ClCCBr,inactive,–
O=[N+]([O-])c1ccc(Cl)cc1,inactive,–
CC(C)(C)C(O)(CCc1ccc(Cl)cc1)Cn1cncn1 (stereo not given),inactive,–
CC(C)CON=O,inactive,–
CN(C)c1ccc(N)cc1,–,-109% (active)
c1ccc(P(c2ccccc2)c2ccccc2)cc1,inactive,–
O=c1ccc(=O)[nH][nH]1,inactive,–
Clc1cccc(Cl)c1,inactive,–
Cc1ccc2c(C)cccc2c1,inactive,–
O=Cc1ccc2c(c1)OCO2,inactive,–
Clc1ccc(C(Cl)(Cl)Cl)cc1Cl,inactive,–
Brc1cccc(-c2ccccc2)c1,inactive,–
Nc1ccc(Oc2ccc(N)cc2)cc1,inactive,–
O=C(O)C(Br)Br,inactive,–
CCOP(=S)(OCC)Oc1nc(Cl)c(Cl)cc1Cl,inactive,–
CCOP(=S)(OCC)SCCSCC,inactive,–
CC1CC(=O)O1 (stereo not given),inactive,–
